Drawing on PubChem BioAssay (Tox21), this text covers Potency and outcome for 15 molecules.

Assay [1] has as its target Androgen receptor (Homo sapiens) (UniProt P10275). The assay can be described thus: qHTS assay to identify small molecule agonists of the androgen receptor (AR) signaling pathway using the MDA cell line (AID 743040; further: nearly all actives have a fitted effect of over 20% in size). Conditions: MDA-kb2 AR-luc cells, MMTV luciferase, 16 h; series mostly up to 70.3 µM. A digest of the protocol:
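Luciferase read-out, ONE-Glo, 30 min RT. Cells: MDA-kb2 AR-luc, MMTV promoter with AR and GR response elements. Compound exposure 16 h, 37C, 0% CO2, after 5 h pre-incubation. qHTS agonist mode.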
Background: In qHTS, concentration-response curves come from the screen itself.

Assay [2] has as its target Estrogen receptor (Homo sapiens) (UniProt P03372). The assay can be described thus: qHTS assay to identify small molecule agonists of the estrogen receptor alpha (ER-alpha) signaling pathway using the BG1 cell line (AID 743079). Further: nearly all actives have a fitted effect of over 20% in size. Further: potency means the concentration at half of the fitted maximal effect. Conditions: BG1Luc4E2 cells, ERE-luciferase agonist, 22 h; series mostly up to 70.3 µM.
For assay [3], the target named is Bile acid receptor (Homo sapiens) (UniProt Q96RI1). The assay can be described thus: qHTS assay to identify small molecule agonists of the farnesoid-X-receptor (FXR) signaling pathway (AID 743220; active means well fitted activation curve with a large enough effect in the signal ratio in the repeat runs, not every such curve was filed as active; inconclusive means weak or mixed curves, or effect the other way; the % refers to the signal ratio). Conditions: HEK293T FXR-UAS-bla, beta-lactamase FRET ratio, 16 h; series mostly up to 62.6 µM. A digest of the protocol:
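FXR-UAS-bla HEK 293T cells carrying a UAS-driven beta-lactamase reporter were plated for 5 h at 37C/5% CO2, then exposed to DMSO-dissolved Tox21 10K compounds for 16 h at 37C. A LiveBLAzer B/G FRET substrate was loaded for 2 h at room temperature before fluorescence reading.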

Assay [4] in a line: qHTS assay for small molecule agonists of the p53 signaling pathway - cell viability (AID 651633; calls by dose curve;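 further: p53RE-bla HCT reporter cells with a stable beta-lactamase p53 reporter; nearly all actives have a fitted effect of over 30% in size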). Conditions: p53RE-bla HCT-116 viability, ATP luminescence, 16 h; series mostly up to 83.3 µM. In outline: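 p53RE-bla cells were treated with compound for 16 hours at 37 C. Cytotoxicity was then measured as CellTiter-Glo luminescence after 30 min at room temperature.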
Assay [5] addresses Estrogen receptor (Homo sapiens) (UniProt P03372). The assay can be described thus: qHTS assay to identify small molecule antagonists of the estrogen receptor alpha (ER-alpha) signaling pathway (AID 743069; active means well fitted curve in the direction sought with a large enough effect in the signal ratio in the repeat runs, not every such curve was filed as active; inconclusive means weak or mixed curves, or effect the other way; inactive means no such curve, though single readings can be large or run the other way; the % refers to the signal ratio; further: potency means the concentration at half of the fitted maximal effect). Conditions: HEK293 ER-alpha-UAS-bla, beta-lactamase ratio, antagonist mode; series mostly up to 69.4 µM. A digest of the protocol:
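Beta-lactamase FRET fluorescence is read after 2 hr at room temperature with LiveBLAzer B/G substrate. Before that, ER-alpha-bla HEK293 cells sit 4 hr after plating, then receive compound plus 17beta-estradiol and incubate 18 hr at 37C.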

For assay [6], the target named is Peroxisome proliferator-activated receptor gamma (Homo sapiens) (UniProt P37231). The assay can be described thus: qHTS assay to identify small molecule antagonists of the peroxisome proliferator-activated receptor gamma (PPARg) signaling pathway (AID 743191; calls by dose curve; further: nearly all actives have a fitted effect of over 30% in size; further: potency means the concentration at half of the fitted maximal effect). Conditions: HEK293H PPARg-UAS-bla, beta-lactamase ratio, antagonist, 17 h; series mostly up to 62.6 µM. In outline: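 GeneBLAzer PPARg UAS-bla HEK293H cells, 5 h post-plating, exposed to compounds 17 h at 37C. LiveBLAzer B/G FRET substrate added for 1 h at room temperature; beta-lactamase reporter read by fluorescence intensity.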
Chain of Peroxisome proliferator-activated receptor gamma (Homo sapiens) (P37231 whole entry, looked up): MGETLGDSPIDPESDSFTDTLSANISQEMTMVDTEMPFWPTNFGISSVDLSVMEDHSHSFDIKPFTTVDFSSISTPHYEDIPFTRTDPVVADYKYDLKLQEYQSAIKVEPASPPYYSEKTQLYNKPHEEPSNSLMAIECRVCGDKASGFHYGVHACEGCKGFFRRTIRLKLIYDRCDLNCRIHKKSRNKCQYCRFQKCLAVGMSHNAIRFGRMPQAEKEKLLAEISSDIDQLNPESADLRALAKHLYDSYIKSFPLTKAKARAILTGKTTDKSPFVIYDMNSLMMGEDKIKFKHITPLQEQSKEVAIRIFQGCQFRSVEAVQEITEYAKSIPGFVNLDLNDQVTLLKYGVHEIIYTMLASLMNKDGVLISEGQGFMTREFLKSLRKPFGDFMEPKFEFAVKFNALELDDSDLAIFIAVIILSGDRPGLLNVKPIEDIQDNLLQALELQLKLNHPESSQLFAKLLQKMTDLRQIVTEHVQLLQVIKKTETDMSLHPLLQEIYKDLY

A short description of assay [7]: qHTS assay to identify small molecule agonists of the retinoic acid receptor (RAR) signaling pathway (AID 1159553). Conditions: C3RL4 RARE luciferase reporter, agonist, 6 h; series mostly up to 73.3 µM. In outline: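 Luminescence was measured 30 min after luciferase reagent addition at room temperature. Before that, C3RL4 reporter cells (1,000 per well, plated overnight) were treated with compound for 6 hr at 37 C and 5% CO2.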

A short description of assay [8]: qHTS assay to identify small molecule phospholipidosis (PLD) inducers (AID 1259344; active means well fitted curve in the direction sought with a large enough effect; inconclusive means small, poorly fitted or top-dose-only effect, or another doubt; inactive means no such curve, though single readings can be large; an effect the other way counts as inactive or inconclusive). Conditions: HepG2 phospholipidosis, LipidTOX Red imaging, 24 h; series mostly up to 38.3 µM. A digest of the protocol:
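Read-out is LipidTOX Red fluorescence (ex 595/em 615) imaged in HepG2 cells after 24 h compound exposure at 37 C, with Hoechst nuclear counterstain (ex 352/em 461) allowing per-cell normalisation.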

A short description of assay [9]: qHTS assay to identify small molecule antagonists of the androgen receptor (AR) signaling pathway using the MDA cell line - cell viability counter screen (AID 743041; further: nearly all actives have a fitted effect of over 45% in size; further: potency means the concentration at half of the fitted maximal effect). Conditions: MDA-kb2 viability, CellTiter-Fluor, 16 h, cells co-treated with R1881 androgen agonist; series mostly up to 70.3 µM. A digest of the protocol:
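Cytotoxicity counter screen: MDA-kb2 AR-luc cells, compound + R1881, 16 h, 37C, 0% CO2; CellTiter-Fluor added at 15.5 h, fluorescence read after 30 min.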

Assay [10] concerns the target Vitamin D3 receptor (Homo sapiens) (UniProt P11473). The assay can be described thus: qHTS assay to identify small molecule antagonists of the vitamin D receptor (VDR) signaling pathway (AID 743223; active means well fitted inhibition curve with a large enough effect in the signal ratio in the repeat runs, not every such curve was filed as active; inconclusive means weak or mixed curves, or effect the other way; inactive means no such curve, though single readings can be large or run the other way; the % refers to the signal ratio). Conditions: VDR-UAS-bla HEK293T, beta-lactamase FRET ratio, 16 h; series mostly up to 61 µM. In outline: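 Antagonist mode uses 1alpha,25-dihydroxyvitamin D3 at 3 nM final as stimulus. VDR-bla cells receive compounds in DMSO, incubate 16 h at 37C, then a beta-lactamase FRET substrate for 2 h at room temperature before fluorescence measurement.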

A short description of assay [11]: qHTS assay to identify small molecule agonists of H2AX (AID 1224845; active means well fitted activation curve with a large enough effect in the signal ratio in the repeat runs, not every such curve was filed as active; inconclusive means weak or mixed curves; the % refers to the signal ratio). Conditions: CHO-K1 phospho-H2AX Ser139 HTRF, 3 h; series mostly up to 154 µM. A digest of the protocol:
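Wild-type CHO-K1 cells, plated overnight, exposed 3hr at 37C to 15 concentrations (0.76% DMSO final). Lysed, then HTRF anti-pH2AX (S139) cryptate and anti-H2AX-d2 antibodies, 24 hr room temperature; 665/620 nm emission read.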

Assay [12] is described as follows: qHTS assay to identify small molecule antagonists of the retinoid-related orphan receptor gamma (ROR-gamma) signaling pathway - cell viability counter screen (AID 1159520). Further: nearly all actives have a fitted effect of over 50% in size. Further: potency means the concentration at half of the fitted maximal effect. Conditions: Tet-on RORgamma CHO cells viability, ATP luminescence, 16 h; series mostly up to 92.4 µM. A digest of the protocol: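 Tet-on ROR gamma CHO cells were given compounds for 2 hr, then doxycycline hyclate at 1 uM final, and incubated 16 hr at 37 C. Viability was measured as ATP content by CellTiter-Glo luminescence.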

Assay [13] is described as follows: qHTS assay to identify small molecule agonists of the AP-1 signaling pathway (AID 1159526; calls by dose curve). Conditions: ME-180 (cervical carcinoma) AP-1-bla reporter, beta-lactamase FRET ratio, 5 h; series mostly up to 76.8 µM.
Assay [14] can be described thus: qHTS assay for small molecule agonists of the antioxidant response element (ARE) signaling pathway (AID 743202; active means well fitted activation curve with a large enough effect in the signal ratio in the repeat runs, not every such curve was filed as active; inconclusive means weak or mixed curves, or effect the other way; inactive means no such curve, though single readings can be large or run the other way; the % refers to the signal ratio; further: potency means the concentration at half of the fitted maximal effect). Conditions: HepG2 ARE-bla reporter, beta-lactamase FRET, 16 h; series mostly up to 94.8 µM. In outline: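 HepG2 ARE-bla reporter line, 2,000 cells/well; 5 h preincubation 37 C/5% CO2; compound (DMSO) 16 h 37 C; B/G FRET substrate 2 h RT; fluorescence intensity.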

The target of assay [15] is Androgen receptor (Homo sapiens) (UniProt P10275). The assay can be described thus: qHTS assay to identify small molecule antagonists of the androgen receptor (AR) signaling pathway using the MDA cell line (AID 743042; further: potency means the concentration at half of the fitted maximal effect; nearly all actives have a fitted effect of over 55% in size). Conditions: MDA-kb2 AR-luc, MMTV luciferase, R1881 antagonist, 16 h; series mostly up to 70.3 µM. A digest of the protocol:
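MDA-kb2 breast carcinoma cells carrying MMTV-luciferase (AR/GR responsive) were co-treated with compounds and the agonist R1881 for 16 h at 37C. Inhibition read as ONE-Glo luminescence; CellTiter-Fluor fluorescence measured in parallel for cytotoxicity.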

Molecules are shown by their SMILES. Values without a mark were called inactive. A call without a number means that no potency is given here. The source made the active and inactive calls. Unless noted, the call rests on the fitted dose curve; in most records, active means well fitted curve in the direction sought with a large enough effect in the repeat runs; inconclusive means weak or mixed curves; inactive means no such curve, though single readings can be large; an effect the other way counts as inactive or inconclusive.

Chain of Estrogen receptor (Homo sapiens) (P03372 whole entry, looked up): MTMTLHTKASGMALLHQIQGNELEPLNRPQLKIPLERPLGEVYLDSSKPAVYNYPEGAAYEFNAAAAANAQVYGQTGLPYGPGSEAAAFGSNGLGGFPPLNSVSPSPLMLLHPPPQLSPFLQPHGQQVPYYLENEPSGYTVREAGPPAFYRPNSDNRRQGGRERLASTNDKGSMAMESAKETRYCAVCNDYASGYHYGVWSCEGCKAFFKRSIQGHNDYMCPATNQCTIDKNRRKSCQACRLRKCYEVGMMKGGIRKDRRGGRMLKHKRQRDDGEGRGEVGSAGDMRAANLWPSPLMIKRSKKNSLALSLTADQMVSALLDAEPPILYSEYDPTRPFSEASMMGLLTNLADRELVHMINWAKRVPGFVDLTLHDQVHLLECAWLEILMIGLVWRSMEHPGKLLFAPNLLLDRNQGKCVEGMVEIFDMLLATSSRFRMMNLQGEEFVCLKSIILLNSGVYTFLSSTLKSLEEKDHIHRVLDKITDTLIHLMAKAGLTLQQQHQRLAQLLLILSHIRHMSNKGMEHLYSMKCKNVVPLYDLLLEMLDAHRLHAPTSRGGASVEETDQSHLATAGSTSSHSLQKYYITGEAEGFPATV
Chain of Androgen receptor (Homo sapiens) (P10275 whole entry, looked up): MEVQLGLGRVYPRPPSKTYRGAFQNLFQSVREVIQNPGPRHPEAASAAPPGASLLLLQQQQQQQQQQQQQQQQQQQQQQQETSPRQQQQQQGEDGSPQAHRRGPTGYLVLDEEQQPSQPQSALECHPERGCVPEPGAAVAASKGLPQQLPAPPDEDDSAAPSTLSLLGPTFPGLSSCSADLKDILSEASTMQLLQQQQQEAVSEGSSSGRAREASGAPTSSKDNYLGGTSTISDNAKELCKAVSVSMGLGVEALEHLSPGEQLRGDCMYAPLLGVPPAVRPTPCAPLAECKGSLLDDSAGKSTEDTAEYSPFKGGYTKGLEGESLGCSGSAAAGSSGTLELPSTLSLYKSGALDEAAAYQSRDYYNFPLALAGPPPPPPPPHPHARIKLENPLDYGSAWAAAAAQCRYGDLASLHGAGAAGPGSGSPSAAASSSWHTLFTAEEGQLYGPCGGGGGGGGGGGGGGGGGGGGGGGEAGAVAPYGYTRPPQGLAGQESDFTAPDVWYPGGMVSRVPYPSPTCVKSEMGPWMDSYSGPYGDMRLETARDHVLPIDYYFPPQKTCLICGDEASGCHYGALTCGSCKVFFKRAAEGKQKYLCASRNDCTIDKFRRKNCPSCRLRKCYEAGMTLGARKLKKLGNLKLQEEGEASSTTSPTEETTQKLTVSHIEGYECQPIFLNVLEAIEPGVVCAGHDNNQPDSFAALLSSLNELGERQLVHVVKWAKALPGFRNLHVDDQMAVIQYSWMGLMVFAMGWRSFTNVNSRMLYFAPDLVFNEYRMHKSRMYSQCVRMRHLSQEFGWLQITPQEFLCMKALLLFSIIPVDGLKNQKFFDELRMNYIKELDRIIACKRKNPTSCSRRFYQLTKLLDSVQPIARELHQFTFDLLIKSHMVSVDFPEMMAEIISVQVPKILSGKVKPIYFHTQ
Chain of Vitamin D3 receptor (Homo sapiens) (P11473 whole entry, looked up): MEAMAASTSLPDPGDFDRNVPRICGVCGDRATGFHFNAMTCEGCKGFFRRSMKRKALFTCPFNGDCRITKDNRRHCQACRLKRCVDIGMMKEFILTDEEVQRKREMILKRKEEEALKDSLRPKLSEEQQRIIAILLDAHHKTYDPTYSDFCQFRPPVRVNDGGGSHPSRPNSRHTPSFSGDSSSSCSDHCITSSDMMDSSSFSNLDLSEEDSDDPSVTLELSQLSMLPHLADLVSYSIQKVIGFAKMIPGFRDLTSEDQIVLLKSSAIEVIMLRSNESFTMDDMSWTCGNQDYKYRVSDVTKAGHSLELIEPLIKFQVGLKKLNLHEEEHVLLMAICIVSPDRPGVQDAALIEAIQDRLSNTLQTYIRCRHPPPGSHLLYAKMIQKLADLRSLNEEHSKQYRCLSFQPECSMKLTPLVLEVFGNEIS
Chain of Bile acid receptor (Homo sapiens) (Q96RI1 whole entry, looked up): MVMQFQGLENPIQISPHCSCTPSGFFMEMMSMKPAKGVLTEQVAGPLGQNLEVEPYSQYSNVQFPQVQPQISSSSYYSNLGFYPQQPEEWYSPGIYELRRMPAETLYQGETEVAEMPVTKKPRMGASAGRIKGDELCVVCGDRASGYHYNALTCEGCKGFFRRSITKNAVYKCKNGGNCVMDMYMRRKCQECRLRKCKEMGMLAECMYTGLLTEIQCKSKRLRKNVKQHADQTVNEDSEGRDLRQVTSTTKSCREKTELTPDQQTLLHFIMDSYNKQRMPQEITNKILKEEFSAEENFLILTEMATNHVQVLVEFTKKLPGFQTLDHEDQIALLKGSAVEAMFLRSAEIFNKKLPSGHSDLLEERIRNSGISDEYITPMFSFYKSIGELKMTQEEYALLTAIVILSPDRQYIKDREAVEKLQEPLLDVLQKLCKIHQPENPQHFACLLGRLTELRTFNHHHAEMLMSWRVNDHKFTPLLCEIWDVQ

With `COc1cc(OC)c(OC)cc1C=O`, the Potency entry in [1] and in [2] was “inactive” in each case.

On to `CCC(C)=O`, for which, in [3], the outcome was inactive.

Turning to `O=C(Nc1ccccc1-c1ccc(Cl)cc1)c1cccnc1Cl`, the Potency entry in [4], in [5], in [2] and in assay [8] was “inactive” in each case. The Potency in assay [6] was 51.9 µM (active). Besides, the molecule was classed as inactive in [7].

Turning to `CN1CSC(=S)N(C)C1`, the Potency result in assay [4], in assay [2] and in [6] was “inactive” in each case. In addition, the Potency in assay [9] was 24.3 µM (active). Moreover, the result in assay [3] and in assay [10] was inactive.

For `Brc1cc(Br)cc(Br)c1`, the Potency result in assay [11] is “inactive”.

With `COc1ccc(C(c2ccc(OC)cc2)C(Cl)(Cl)Cl)cc1`, the Potency was 43.4 µM [inconclusive] (active) in [5] and 4.97 µM (active) in assay [2]. Also, in assay [7], the outcome was inactive.

For `O=S(=O)(C(Cl)(Cl)Cl)C(Cl)(Cl)Cl`, the Potency in [12] is 17.2 µM (active).

Regarding `ClC(Cl)=C(c1ccc(Cl)cc1)c1ccccc1Cl`, in assay [12], the Potency result is “inactive”.

Consider `C[C@]12CC[C@@H](O)C[C@@H]1CC[C@@H]1[C@@H]2CC[C@]2(C)C(=O)CC[C@@H]12`, for which the outcome in [13] was inactive.

Consider `Cc1cc(C(C)(C)c2ccc(O)c(C)c2)ccc1O`, for which the Potency result in [1] and in [9] was “inactive” in each case. Further, in [14], the Potency was 9.23 µM (active). Besides, the result in assay [3] and in assay [10] was inactive.

For `CO/C=C(/C(=O)OC)c1ccccc1Oc1cc(Oc2ccccc2C#N)ncn1`, the Potency entry in [1] is “inactive”. Moreover, the Potency in assay [9] was 21.7 µM (active); in [15], 6.83 µM (active). For the same molecule, the call in [7] was inactive.

For the molecule `O=C(O)C(c1ccc(Cl)cc1)c1ccc(Cl)cc1`, the outcome in [10] was inactive.

As for `CCc1cccc(C)c1N`, the outcome in [10] was inactive.

As for `Clc1ccccc1-c1ccccc1Cl`, the Potency entry in assay [9] and in assay [14] was “inactive” in each case. Also, the molecule was called inactive in [7].

For the molecule `Cc1cccc([N+](=O)[O-])c1C`, the Potency result in [11] is “inactive”.
